{"source": "PubChem BioAssay (Tox21)", "note": "Records with an inconclusive call do not appear. Activity calls are given as the source filed them. Calls follow the shape of the dose curve; as a rule, active = well fitted activation curve with a large enough effect in the signal ratio in the repeat runs, with a control signal flat (not every such curve was filed as active); inconclusive = weak or mixed curves; inactive = flat fitted curve, though single readings scatter; the % refers to the signal ratio. % is scaled to controls: 0 for no effect and ±100 for the full control effect; potency is read from the fitted curve at half-maximal effect.", "data": [{"test": "qHTS assay for small molecule activators of the heat shock response signaling pathway (AID 743210)", "settings": "HeLa HSE-bla reporter, beta-lactamase ratio, 5 h; series mostly up to 62.6 µM; activation: at the top concentration", "from_the_text": "U.S. Tox21 Program National Center for Advancing Translational Sciences [NCATS] NIH Chemical Genomics Center [NCGC] U.S. Environmental Protection Agency [EPA] National Institutes of Environmental Health Sciences [NIEHS] National Toxicology Program [NTP] U.S. Food and Drug Administration [FDA] Tox21 Assay Overview: Various chemicals, environmental and physiological stress conditions may lead to the activation of heat shock response/ unfolded protein response (HSR/UPR). There are three heat shock transcription factors (HSFs) (HSF-1, -2, and -4) mediating transcriptional regulation of the human HSR. To identify the compounds that activate HSR signaling, HSE-bla HeLa cell line (Invitrogen, Carlsbad, CA, USA) containing a beta-lactamase reporter gene under the control of the heat shock response elements was used to screen the Tox21 10K compound library.\nTox21 Assay Protocol Summary: The CellSensor HSE-bla HeLa cells (Invitrogen, Carlsbad, CA, USA) were dispensed at 1500 cells/6uL/well into 1536-well black wall/clear bottom plates using a Multidrop combi (Thermo Fisher Scientific, Waltham, MA) dispenser. After the assay plates were incubated at 37 C and 5% CO2 overnight, 23 nL of compounds dissolved in DMSO, positive controls or DMSO only was transferred to the assay plate by a Pintool station (Kalypsys, San Diego, CA). The plates were incubated at 37 C for 5 h. After 1 uL of LiveBLAzerTM B/G FRET substrate was added using a Flying Reagent Dispenser (Beckman Coulter, Indianapolis, IN, USA), the plates were incubated at room temperature for 2.5 h, and fluorescence intensity was measured by an Envision plate reader (PerkinElmer, Shelton, CT).", "values": [{"smiles": "C1COCO1", "activation": "-0.171% (inactive)"}, {"smiles": "C=CC(C)(C)CC(=O)OC", "activation": "0.223% [at 81.1 µM] (inactive)"}, {"smiles": "CC(=O)[C@H]1CC[C@H]2[C@@H]3C[C@H](C)C4=CC(=O)CC[C@]4(C)[C@H]3[C@@H](O)C[C@]12C", "activation": "-0.765% (inactive)"}, {"smiles": "NC(=O)Nc1ccc(Cl)c(Cl)c1", "activation": "-0.556% (inactive)"}, {"smiles": "CSc1ccc(Oc2ccc(S(N)(=O)=O)cc2CN(C)C)cc1C", "activation": "-0.258% (inactive)"}, {"smiles": "COc1cc2[nH]c(=O)[nH]c(=O)c2cc1OC", "activation": "-1.4% (inactive)"}, {"smiles": "Cc1oncc1C(=O)Nc1ccc(C(F)(F)F)cc1", "activation": "-1.17% (inactive)"}, {"smiles": "CCCCN(CCCC)C(=S)SSC(=S)N(CCCC)CCCC", "Potency": "1.37 µM (active)"}, {"smiles": "Cc1ccc(S(=O)(=O)NC2CCCCC2)cc1", "activation": "1.22% (inactive)"}, {"smiles": "O=C(CS)OCCOC(=O)CS", "activation": "-0.698% (inactive)"}, {"smiles": "COc1ccc(CCC(=O)c2c(O)cc(O[C@@H]3O[C@H](CO)[C@@H](O)[C@H](O)[C@H]3O[C@@H]3O[C@@H](C)[C@H](O)[C@@H](O)[C@H]3O)cc2O)cc1O", "activation": "0.422% (inactive)"}, {"smiles": "CCCCC(CC)CNCC(CC)CCCC", "note": "(stereo not given)", "activation": "0.174% (inactive)"}, {"smiles": "CCCCC(CC)C(=O)OCCOCCOCCOCCOC(=O)C(CC)CCCC", "note": "(stereo not given)", "activation": "-0.165% (inactive)"}, {"smiles": "NC(=O)Nc1ccc(Cl)cc1", "activation": "0.0551% (inactive)"}, {"smiles": "CN1Cc2cc(C(=O)N3CCC(C4CCNCC4)CC3)ccc2N[C@@H](CC(=O)O)C1=O", "activation": "0.46% (inactive)"}, {"smiles": "NC(=O)N(O)[C@@H]1C=C[C@H](Oc2cccc(Oc3ccc(F)cc3)c2)C1", "activation": "0.0874% (inactive)"}, {"smiles": "O=[N+]([O-])c1cccc(S(=O)(=O)NCCNS(=O)(=O)c2cccc([N+](=O)[O-])c2)c1", "activation": "-0.05% (inactive)"}, {"smiles": "CC1CN(c2cc3c(cc2F)c(=O)c(C(=O)O)cn3-c2ccc(F)cc2F)CCN1", "note": "(stereo not given)", "activation": "0.895% [at 5.95 µM] (inactive)"}, {"smiles": "CC[C@@H]([C@H](C)O)n1ncn(-c2ccc(N3CCN(c4ccc(OC[C@@H]5CO[C@@](Cn6cncn6)(c6ccc(F)cc6F)C5)cc4)CC3)cc2)c1=O", "activation": "1.87% (inactive)"}, {"smiles": "CC1=NN(c2ccc(C(=O)O)cc2)C(=O)C1", "activation": "-0.0572% (inactive)"}, {"smiles": "CCCCOC(=O)CCS", "activation": "-0.829% (inactive)"}, {"smiles": "CCC(C)(C)C1CCC(O)CC1", "note": "(stereo not given)", "activation": "-1.11% (inactive)"}, {"smiles": "CCCC(=O)O[C@]1(C(=O)COC(=O)CC)CC[C@H]2[C@@H]3CCC4=CC(=O)CC[C@]4(C)[C@H]3[C@@H](O)C[C@@]21C", "activation": "-0.432% [at 29.1 µM] (inactive)"}, {"smiles": "CCCCC(CC)COC(=O)COc1ccc(Cl)cc1C", "note": "(stereo not given)", "activation": "-0.0858% (inactive)"}, {"smiles": "OCC1CC=CCC1", "note": "(stereo not given)", "activation": "0.0296% (inactive)"}, {"smiles": "CC(=O)OCC(=O)[C@@]12OC(C)(C)O[C@@H]1C[C@H]1[C@@H]3C[C@H](F)C4=CC(=O)C=C[C@]4(C)[C@@]3(F)[C@@H](O)C[C@@]12C", "activation": "-0.475% (inactive)"}, {"smiles": "COC(OC)(C(=O)c1ccccc1)c1ccccc1", "activation": "0.178% (inactive)"}, {"smiles": "CC#N", "activation": "-0.388% [at 81.1 µM] (inactive)"}, {"smiles": "Cc1nc2ccccn2c(=O)c1CCN1CCC(C(=O)c2ccc(F)cc2)CC1", "activation": "1% (inactive)"}, {"smiles": "CC1(C)C(=O)N(Br)C(=O)N1Cl", "activation": "-0.0048% (inactive)"}, {"smiles": "CC(=O)Oc1ccc(C(=C2CCCCC2)c2ccc(OC(C)=O)cc2)cc1", "Potency": "26.6 µM (active)"}, {"smiles": "CCC(C)(O)CCC=C(C)C", "note": "(stereo not given)", "activation": "-0.106% (inactive)"}, {"smiles": "Cc1ccnc2ccccc12", "activation": "-0.209% (inactive)"}, {"smiles": "CO[Si](C)(OC)OC", "activation": "-0.595% (inactive)"}, {"smiles": "COCC(O)CO", "note": "(stereo not given)", "activation": "-1.48% [at 81.1 µM] (inactive)"}, {"smiles": "CO[C@H]1O[C@H](CO)[C@@H](O)[C@H](O)[C@H]1O", "activation": "-1.06% (inactive)"}, {"smiles": "CO[C@@]12[C@H](COC(N)=O)C3=C(C(=O)C(C)=C(N)C3=O)N1C[C@@H]1N[C@@H]12", "activation": "-2.66% (inactive)"}, {"smiles": "C[C@@H]1C[C@H]2[C@@H]3CCC4=CC(=O)C=C[C@]4(C)[C@@]3(F)[C@@H](O)C[C@]2(C)[C@H]1C(=O)CO", "activation": "0.15% (inactive)"}, {"smiles": "CNCCCC1c2ccccc2C=Cc2ccccc21", "activation": "-0.0674% (inactive)"}, {"smiles": "CCCCCCCCCCCCCCC[C@H](O)[C@@H](N)CO", "activation": "1.03% (inactive)"}]}]}
